From PubChem BioAssay (EPA / NIEHS) come the findings set out here.

In general, AC50 refers to the concentration giving half of the maximal activity seen.

Calls of active or inactive are those of the source. How the source made its calls: active means hit-call score of the fitted dose curve at least 0.9, where 1 is the maximum; inactive means score below 0.9.

A short description of this assay: APR_HepG2_NuclearSize_24hr: Apredica 24-hour HepG2 Assay for Nuclear Size (AID 2282907). The conditions noted are these: high-content imaging, actives raise or lower the signal. The procedure:
APR_HepG2_24hr is a cell-based, multiplexed-readout assay that uses HepG2, a human liver cell line, with measurements taken at 24 hours after chemical dosing in a 384-well plate.APR_HepG2_NuclearSize_24hr is one of 10 assay component(s) measured or calculated from the APR_HepG2_24hr assay. It is designed to make measurements of cell phenotype, a form of morphology reporter, as detected with fluorescence intensity signals by HCS Fluorescent Imaging technology.Data from the assay component APR_HepG2_NuclearSize_24hr was analyzed into 1 assay endpoint. This assay endpoint, APR_HepG2_NuclearSize_24hr, was analyzed with bidirectional fitting relative to DMSO as the negative control and baseline of activity. Using a type of morphology reporter, measures of all nuclear dna for gain or loss-of-signal activity can be used to understand the signaling at the nuclear-level. Furthermore, this assay endpoint can be referred to as a primary readout, because this assay has produced multiple assay endpoints where this one serves a signaling function. To generalize the intended target to other relatable targets, this assay endpoint is annotated to the cell morphology intended target family, where the subfamily is organelle conformation.
Cells were treated with dimethyl sulfoxide (DMSO) as a solvent control at a final concentration of 0.5% v/v or with compounds in DMSO with a resulting final DMSO concentration of 0.5% v/v. Compound treatment was done at concentrations of 0.39, 0.78, 1.56, 3.12, 6.24, 12.5, 25, 50, 100, and 200 uM in duplicate on each plate. Cells were treated with compounds for 1, 24, or 72 hr. Carbonyl […] m-chloro-phenylhydrazone (CCCP) and taxol were used as positive controls for mitochondrial function and cytoskeletal stability, respectively; DMSO served as the negative control for this experiment. Cells were fixed by the direct addition of 50 uL formaldehyde in Hank's Balanced Salt Solution (HBSS) to a final concentration of 3.7%. After incubation in the fixation medium for 30 min at room temperature (293-298 K), cells were rinsed twice with HBSS and treated with cell permeabilization buffer (16 uL of 0.5% Triton X-100) for 10 min at room temperature (293-298 K) before labeling. For mitochondrial membrane potential and mitochondrial measurements, pre-fixed cells were incubated with 50 uL of MitoTracker Red CMXRos (Invitrogen) at a concentration of 250 nM for 30 min before fixation. In the remaining cases, post-fixed cells were labeled by incubation with a multiplexed mixture of primary antibodies in HBSS for 60 min at room temperature (293-298 K) to detect immunoreactivity of c-Jun (1:500), phospho-histone H3 (1:100), phospho-histone H2A.x (1:200), p53 (1:400), alpha-tubulin (1:200) and Hoechst 33342 (2 ug/mL). Cells were labeled for multiplexed imaging on two separate plates: a) Hoechst 33342, MitoTracker Red, phospho-histone H3, and alpha-tubulin, and b) Hoechst 33342, phospho-histone H2A.x, and c-Jun. A final rinse with HBSS (50 uL) was performed before analysis. The primary and secondary antibodies for the proteins were phospho-histone H3 (rabbit anti-phospho-histone H3 and FITC-donkey anti-rabbit IgG), phospho-histone H2A.x (mouse anti-phospho-histone H2A.x and FITC-donkey anti-mouse IgG), c-Jun (rabbit anti-phospho-c-Jun and Cy3-donkey anti-rabbit IgG), p53 (sheep anti-p53 and Cy5-donkey anti-sheep IgG), alpha-tubulin (mouse anti-alpha-tubulin and Cy5-donkey anti-mouse IgG). These antibodies are available as the CellCiphr HepG2 assay kit (Millipore).Digital images of each well were captured using a Cellomics ArrayScan VTI (Thermo Scientific Cellomics) (0.8 NA objective, 0.63x optical coupler, and XF-93 filter set) at 20x magnification. The images were acquired using the autofocus feature of the ArrayScan instrument, which entails the following steps. First, the camera focuses on channel 1 (Hoechst 33342), where nuclei are identified. Second, a Z offset of 1 um is used for capturing mitochondria (MitoTracker Red). […]
Turning to `Nc1ccn([C@@H]2O[C@H](CO)[C@@H](O)[C@@H]2O)c(=O)n1`, the AC50 was 39.1 nM (active). Consider `CCCC(CCC)C(=O)O`, for which the outcome was inactive. In the case of `CCCc1ccccc1`, the compound was classed as inactive.

On to `O=C(O)c1cccc(C(=O)O)c1`, for which the compound was called inactive. The same measure, in the same setting: the result for `CC(C)CC(C)O` (stereo not given) reads “inactive”; that for `Cc1ccc(S(=O)(=O)NC(=O)NN2CCCCCC2)cc1`, “inactive”.

Turning to `NNC(=O)c1ccncc1`, the result was inactive. For `NC(=O)N(O)[C@@H]1COc2cc(OCc3ccccc3)ccc21`, the compound was classed as inactive. As for `CCOc1ccc2[nH]cc(C(=O)NCc3ccccc3)c(=O)c2n1`, the compound was classed as inactive. `CCCCCCCCN(C)C`: the result was inactive. As for `CC(C)CCCCCCOC(=O)C1CCCCC1C(=O)OCCCCCCC(C)C` (stereo not given), the compound was called inactive. With `CC(C)C(=O)Nc1ccc([N+](=O)[O-])c(C(F)(F)F)c1`, the compound was classed as inactive.

As for `COCc1nnc(-c2ccc[n+]([O-])c2)n1-c1c(Cl)c(Cl)cc2[nH]c(=O)c(=O)[nH]c12`, the call was inactive. For `OCc1ccccc1`, the result was inactive. `C[C@@H](Oc1ccc(CNC(=O)c2cccnc2Oc2ccc3c(c2)OCO3)c(F)c1)C(=O)O`: the outcome was inactive. Still for that read-out and setting: with `NC(N)=O` the entry was “inactive”; with `O=C(O)[C@H](O)[C@@H](O)C(=O)O`, “inactive”.

Take `CCCCCCCC/C=C\CCCCCCCC(=O)OC[C@@H](O)[C@H]1OC[C@H](O)[C@H]1O`: the compound was classed as inactive. On to `CCn1nc(C)c2c1C(=O)NCC(c1ccc(O)cc1)=N2`, for which the outcome was inactive. In the case of `Cc1nccn1-c1ccc(Sc2cccc(C3(C(N)=O)CCOCC3)c2)cc1`, the call was inactive.

As for `CCCCCCCCCCCCCCCCOS(=O)(=O)O`, the call was inactive.

For `CC1(C)C(=O)N(Cl)C(=O)N1Cl`, the result was inactive.

Regarding `COS(C)(=O)=O`, the compound was called inactive.

`c1ccc2cc3ccccc3cc2c1`: the result was inactive. With `CCCCCCOC(=O)CC(CC(=O)OCCCCCC)(OC(=O)CCC)C(=O)OCCCCCC`, the call was inactive.

Regarding `CC[C@H](C)C(=O)O[C@H]1C[C@H](O)C=C2C=C[C@H](C)[C@H](CC[C@@H](O)C[C@@H](O)CC(=O)O)[C@H]21`, the compound was called inactive. Take `OCCNCCO`: the result was inactive.

Turning to `C=CN1CCCC1=O`, the call was inactive. As to `O=C(O)c1ccc2c(c1)nc(C(=O)NC1CCN(C3CC3)CC1)n2Cc1cc(-c2ccc(Cl)s2)on1`, the compound was called inactive. Still for that read-out and setting: the result for `OC(Cn1cncn1)(Cn1cncn1)c1ccc(F)cc1F` reads “inactive”; that for `Cc1ncc([C@@H](CCCCCCc2ccc3c(n2)NCCC3)CC(=O)O)cn1`, “inactive”. Same read-out and setting: with `Cn1c(=O)c2[nH]cnc2n(C)c1=O` the entry was “inactive”; with `CCOC(N)=O`, “inactive”; with `OCCOCCOCCO`, “inactive”. As for `NC(=O)NN=Cc1ccc([N+](=O)[O-])o1`, the compound was called inactive. In the case of `O=C(O)c1cccc(C[C@@H]2COc3ccc(OCc4nc5cc(F)ccc5s4)cc3[C@@H]2O)c1`, the compound was classed as inactive.

Regarding `CC(=O)c1ccccc1`, the compound was called inactive. On to `CCCOc1ccc(S(=O)(=O)N2CCN(CC)CC2)cc1-c1nc2c(CC)n(Cc3ccccn3)nc2c(=O)[nH]1`, for which the result was inactive. On the same count and under the same terms, with `CCc1ccc(O)c(C(C)(C)C)c1` the entry was “inactive”. Turning to `OC[C@H]1O[C@@H]2O[C@H]3[C@H](O)[C@@H](O)[C@@H](O[C@H]4[C@H](O)[C@@H](O)[C@@H](O[C@H]5[C@H](O)[C@@H](O)[C@@H](O[C@H]6[C@H](O)[C@@H](O)[C@@H](O[C@H]7[C@H](O)[C@@H](O)[C@@H](O[C@H]1[C@H](O)[C@H]2O)O[C@@H]7CO)O[C@@H]6CO)O[C@@H]5CO)O[C@@H]4CO)O[C@@H]3CO`, the outcome was inactive.
